The values below come from PubChem BioAssay AID1508600 (Functional Genomics Laboratory (NCATS/FGL), 2020).

Screen size: about 53,000 sequences; about 3,700 (7%) were called active. Many of the other results were omitted from the sample, so actives are more common in it than they were. Unmarked numbers belong to inactive results.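 How the source made its calls: active means gene knockdowns whose robust z-score for IL-1 alpha signal is at least 2 or at most -2, so actives lie on both sides; inactive means the rest.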

A short description of this assay: Components of the Cytosolic LPS Sensing Pathway: Gene Identification via Genome-wide siRNA Screen. Particulars: RAW264.7 macrophages, IL-1a HTRF, actives lie on both sides, screened at 100 nM (by protocol), cells primed 5 h with Pam3CSK4 first. From the text: Non-canonical inflammasome activation by cytosolic LPS is a critical component of the host response to Gram-negative bacterial infection, however we lack a comprehensive understanding of the cellular processes that control this pathway. Here we describe a genome-wide siRNA screen to identify genes regulating the mouse macrophage IL-1 alpha response to cytosolic LPS.
RAW264.7 cells were maintained in complete DMEM media, comprising DMEM with 4.5 g/L glucose, 10% FBS (Gemini Bio-Products, West Sacramento, CA), 2 mM Glutamine (Lonza) and 20 mM HEPES (Lonza), hereafter complete DMEM.
The RNAi screen was conducted in 384-well format using the Ambion Silencer Mouse Genome siRNA Library (#4391425), which consists of three unique, nonoverlapping, nonpooled siRNAs for each of 17,000 gene targets. siRNA reagents ([…]) were stamped into 384-well white flat-bottom microplates (Corning, 3570) using a Velocity11 VPrep liquid handling system (Agilent) integrated into a BioCel robotic platform (Agilent) in columns 1-22, leaving columns 23-24 empty for negative (Ambion, Negative control #1) and positive (mouse Casp4) controls, respectively. The median value of each plate's negative control column was used to normalize sample wells, and the positive control was used to assess transfection efficiency and assay performance.
Lipofectamine RNAiMAX Transfection Reagent ([…]; Invitrogen) was added in […] serum-free, antibiotic-free media to plate wells using a Thermo Scientific Matrix WellMate and Microplate Stacker. Plates were incubated for 45 min at room temperature to allow for the sufficient formation of siRNA-lipid complexes. Cells were seeded at a density of 1x10^4 cells per well in 20 microL media containing 20% (vol/vol) FBS without antibiotics. The final concentration of siRNA in each well was 100 nM. Cells were cultured for 48h at 37 degrees C in 5% CO2 before addition of […] of TLR ligand Pam3CSK4 for 5 hours. The medium was then removed, replaced with […] growth media and cell were transfected with […] of LipidA and TransIT-TKO (Mirus) for 24 hour. At the end of the LipidA treatment, […] of supernatant was transferred to a 384 Greiner Bio-one non-binding low volume plate and […] of IL-1a HTRF reagent (Cisbio, 62MIL1APEH) was added and incubated at room temperature overnight. The plates were read on an EnVision plate reader (PerkinElmer). Cell viability was measured by adding 20ul Cell Titer Glo to the original plate and running a luminescence read on the EnVision. The quantified IL-1a signal for each siRNA gene-targeted well was divided by the median of the negative control wells and multiplied by 100 to achieve a negative control normalized value for each well/siRNA. This normalized value was then used to generate a robust z-score by first taking the log of each value and then by subtracting the median and dividing by the […].
(In general: TR-FRET usually uses a lanthanide donor and a delayed reading to cut background.)
For the sequence GGAACUUCCUGUUCAGAAATT against Eci3, the z-score is 0.881.

Take GGAGAUGGCACAGUCAGUCTT against Slc22a8: the z-score was -0.338.

With CCUCUACUCAAGUUUACUUTT against Casq2, the z-score was 0.417.

As for GGAAGGACUUAAAUGAUGCTT against Rnf187, the z-score is -1.18.

For the sequence GCUCUUGACUCACUCAGCATT against Il1bos, the z-score is -2.01 (active).

As for “GGCCAACAAUAUAAAAGACTT against Pus3”, the z-score is -0.641.

Take GGCUUUUUGUUAAGGCAGCTT against Ap1ar: the z-score is 1.59.

As to GGCUUUCCUCCAGAUAAACTT against Il6st, the z-score was -0.856.

Consider GGUGUUACAUAUGAGGAAUTT against Ociad1, for which the z-score was 1.61.

As to GGAGAGCUGGUGUUUUAGATT against Tnfrsf17, the z-score was 2.74 (active).

For GCUACUUGCUCAUACAAAGTT against Rag2, the z-score was 0.65.

GGAACUUCUACAGUCCUCCTT against Parp16: the z-score was 0.193.

Take GCGAGAGCUAAAGUAAAAUTT against Egln1: the z-score is -0.671.

For GCCCUAUUCCCAACUAUUCTT against Nefl, the z-score was -0.481.

Take GCUAUGGGAUAUGAGCUGATT against Antkmt: the z-score was -0.75.

Consider GUGGAUUAGGGAAUUUCAUTT against Mrgprb1, for which the z-score was 1.84.

On to GCAAUGAACUAUGAAGGCATT against Npm1, for which the z-score was -0.32.

GGCAGGACAUUCUCAAAUCTT against Praf2: the z-score was 2.51 (active).

Regarding GGAUGAAAUCGCCAUAUGUTT against Snrnp48, the z-score is -1.89.

As to CCUCAAGGCAGUUCAUAUUTT against Zfp790, the z-score is -0.334.

GGGUAUGAGCAUAAAAUAATT against Il16: the z-score was -1.2.

With CGUAGAUGUCCUAGAAUUGTT against Rundc1, the z-score was 1.37.

For GGAGUUAAUUGCCCGCAACTT against Rab19, the z-score is 0.588.

As for CCCUAAGAGUCACCAAAAUTT against Nos2, the z-score was -2.19 (active).

Regarding GCUUAGUGGUUCUUAUUUGTT against Olfr893, the z-score was -0.214.

Take GGAGACUACUUUGUGUUUUTT against Ermp1: the z-score is 0.933.

Regarding GGCCAGAACUACGAAGCCATT against Capn12, the z-score was 0.981.

As for GUUUUGGAUUCCUCUGUCATT against Olfr1097, the z-score is -1.69.

Take GGUGGAUACACAGGACAAATT against Invs: the z-score is 1.58.

On to GGUACCUAUGCCAGUUUUGTT against Aqp12, for which the z-score was 2.89 (active).

GCCUUACAACAAGCAACACTT against Esrp1: the z-score is -0.385.

GGACUUUUCUUUUGGAAGGTT against Nbl1: the z-score is -0.08.

With GGAGAAGAGCCUUCUCAAGTT against Srsf4, the z-score is 2.05 (active).

Turning to CGGCAGAUUGCUGCUUUGATT against Vmn2r122, the z-score was 2.73 (active).

As to GGCACUGGAAAUAAAACCCTT against S100a14, the z-score is -0.766.

As for GCAGGUACUAUUUGUGACGTT against Olfr30, the z-score is 1.07.

With GCAGGUUAUGGUCAUAUUUTT against Zfp646, the z-score was 0.583.

Take CCUGGCACUCAUAGUAUACTT against Tm6sf2: the z-score is -2.33 (active).

As for GGAAUUUAAGGAAGCUGCUTT against Homer1, the z-score is -0.698.

For CCCUGAGAUAGGCAAUGUGTT against Tceanc2, the z-score is -1.57.

Consider GGACUACGUAUUUUCCCUGTT against Cyc1, for which the z-score is -0.39.

Turning to GGAAUGUAUCCAGGACUUCTT against Brd4, the z-score was -2.46 (active).

In the case of GGUGGAACAACUGUUUCAATT against Dyrk3, the z-score is 0.541.

On to GGACAUGGUCCUUCCUAAATT against Arl8b, for which the z-score was 0.944.

As for GGGAAGCAAAUCUAUACCCTT against Tnfrsf11a, the z-score was -0.243.

Turning to GCAUGCGUGAGAAACUGAUTT against Clec2e, the z-score is -0.152.

In the case of GGGUGAAGAUUCUCUACAATT against Dctn3, the z-score was -0.621.

In the case of GCUUAUGAGACUCAUUUAATT against Oser1, the z-score was 0.554.

For the sequence GGAACUGGGUUCAUCCACATT against Snrpb2, the z-score was -2.02 (active).

Take GCUGUUAACUAUCUGGAUATT against Prokr1: the z-score is 0.59.

Take GCAUAAAAAACGAAUAGAGTT against Smc1b: the z-score is -0.432.

For GCUGUGUGACCAGCUGUUGTT against Krtap9-1, the z-score is 0.44.

As to CGAAGAUAAUUAUGGAGCCTT against Fat4, the z-score was 0.548.

For the sequence CGUACUCCAACAACACUUUTT against Pdzd8, the z-score was -0.503.

In the case of GGAUGAUAUCGGAGCCUGCTT against Clec4g, the z-score was 0.392.

Regarding GGUAAAUUACUCUGAUCAATT against Gpr61, the z-score was -0.593.

As for GGACAAAUACCACAAGUUGTT against Simc1, the z-score was 2.13 (active).

For the sequence CCAAUCGUAAUGACAAUUCTT against Myo1d, the z-score is -0.857.

Regarding GGAGCGUAGAUAACUUAUCTT against Itprid2, the z-score is -0.0474.

As for GGAAACUAAUUUCAAGCCUTT against Hat1, the z-score was 1.19.

For GGUUCUAGAUGCUAAUAAGTT against Ciao3, the z-score was -0.381.

Regarding GGCUCUAAAACUGUCAGACTT against Scp2d1, the z-score was 2.25 (active).

As to GGAAGAACUGAUUGAAGAGTT against Sptlc1, the z-score is -0.789.

As to GCCUUACAAUUUGUUCUACTT against Dsc1, the z-score is 1.

As to GGCCUGAAGGGAAAGAUUUTT against Rbbp4, the z-score is -0.721.

In the case of GGAAGUCCAACUUCUUCCATT against Ebf4, the z-score is -0.153.

For the sequence GCCAAUAGUAACCAGCCAGTT against Prkab1, the z-score was -2.07 (active).

Regarding GCUGAUCCACGACUACUUGTT against Rab10os, the z-score is 1.24.

With GGGUAGGCAAAGUUUUCAATT against 1700029M20Rik, the z-score was 4.63 (active).

In the case of GGCAUCCUGUUGAAACUGATT against Vezt, the z-score was -0.962.

Regarding GCAUAAAUUUCAAGAGCGCTT against Gigyf1, the z-score is -0.243.

CCAUACCAAUGAAUGCCUCTT against Fas: the z-score was -1.4.

Turning to GGCAUGAUGUUCAUGGAUATT against Nup62, the z-score was -2.04 (active).

On to GCAGCCUUGUUUCAGUUCUTT against Fam43a, for which the z-score was 0.765.

Turning to GCUAAAAAUGGUUGUGUGATT against Six3os1, the z-score was -1.62.

For the sequence GCUAGGAGCUAGGAAUCCGTT against Pdzd3, the z-score is -0.682.

Take GCGUGUUAGGAAAAACUCUTT against Pars2: the z-score is 1.36.

Consider GCGUCUCAUAGAGUUGGUGTT against Mblac2, for which the z-score is 0.0617.

In the case of GGCUGUUACAAGAACGUAGTT against 5031434C07Rik, the z-score was -1.99.

CCUGUGAAAGAUGCUUAUATT against Capn7: the z-score was -1.65.

For GGCUCUGUGUUGGUAAUGATT against Yipf1, the z-score was -0.538.

Regarding GGUUUUUAGCCUGAGUGAGTT against Olfr688, the z-score is -1.8.

For GGAGUUGAAUGGCUCUGGATT against Usp26, the z-score was -2.11 (active).

GGAUGUAACAUUUCUUCAATT against Rmi1: the z-score was 0.567.

As for CCAUCGUAUUUAACCACAUTT against Dtymk, the z-score was 0.206.

Turning to GCUAAUUCAUGAAUUGAUGTT against Ofd1, the z-score is 1.01.

GCAGAGCGAUUAUAUGGACTT against Rnpepl1: the z-score was -0.308.

CGGCCUACAACUACCCAACTT against Tekt3: the z-score was 1.02.

GGAAACAGAUUUAAAGUGATT against Efcc1: the z-score is 1.03.

For CCUACUGGAGUCUCCUCUUTT against Tmem116, the z-score was 0.36.

Turning to “GCCGACUGGUUAAAUACAUTT against Nme3”, the z-score was 5.79 (active).

GGAAAACAAACCACAGCCATT against Tpbpa: the z-score was -2.66 (active).

For the sequence GCUUUACCUGCUCAGAAGCTT against Olfr520, the z-score is -2.26 (active).

Consider GGAACUAUCCAGUAGGUAGTT against Mill2, for which the z-score is 0.846.

As for GGAAUGGUAAUGCUAUUGGTT against Tmem39a, the z-score is 0.169.

As for GGAAUAGAAGCACUGUGUGTT against Brs3, the z-score was -1.35.

On to GGGCAUUAGGGUGGUAGCATT against Gapdhs, for which the z-score is -0.826.

Turning to CCUGUUAAACAGGACUAGUTT against Tmem263, the z-score is -1.51.

As to GGUCUGUAUCCCACUUUUCTT against Dalrd3, the z-score was -2.15 (active).

On to GGAAGUAUCGAGAUUCAUGTT against Pitpnm3, for which the z-score was 0.0165.

GGCUGUUUGCCAAAAAAAATT against Ppp1r16a: the z-score was -0.36.

On to CCCUAUCGUGAUUUAUUGGTT against C130073F10Rik, for which the z-score was -1.33.

Take GGAUCAUUGUUCUCUCAAGTT against Psmg2: the z-score is 0.186.

On to GUUACUACAACAGCUACUATT against Krtap19-4, for which the z-score is -2.37 (active).

Turning to GCAAACGGACACUUGGAAUTT against Hmx1, the z-score is -0.9.

On to GCACCUAGAUUGAUCAUAGTT against Olfr1183, for which the z-score is -0.894.

On to GGGCAGGAACAAAAGAAGCTT against Dsc1, for which the z-score was 0.165.

Consider GAGAUGUCCGAAAUGCCAATT against Smco4, for which the z-score was 1.73.
